Screen size: about 310,000 compounds; about 14,000 (4.5%) showed an effect of 50% or more. The effect is printed as a negative number. Many of the other results were omitted from the sample, so strong results are more common in it than they were.
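Further: peak tail current of the secondary pulse compared with the same well before compound.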

The assay deals with human ether-à-go-go-related gene (hERG) potassium channel (human, UniProt Q12809). Description: primary screen, population patch clamp on CHO cells stably expressing hERG; higher = less effect of the substance.
Sequence of human ether-à-go-go-related gene (hERG) potassium channel (Q12809 whole entry, looked up): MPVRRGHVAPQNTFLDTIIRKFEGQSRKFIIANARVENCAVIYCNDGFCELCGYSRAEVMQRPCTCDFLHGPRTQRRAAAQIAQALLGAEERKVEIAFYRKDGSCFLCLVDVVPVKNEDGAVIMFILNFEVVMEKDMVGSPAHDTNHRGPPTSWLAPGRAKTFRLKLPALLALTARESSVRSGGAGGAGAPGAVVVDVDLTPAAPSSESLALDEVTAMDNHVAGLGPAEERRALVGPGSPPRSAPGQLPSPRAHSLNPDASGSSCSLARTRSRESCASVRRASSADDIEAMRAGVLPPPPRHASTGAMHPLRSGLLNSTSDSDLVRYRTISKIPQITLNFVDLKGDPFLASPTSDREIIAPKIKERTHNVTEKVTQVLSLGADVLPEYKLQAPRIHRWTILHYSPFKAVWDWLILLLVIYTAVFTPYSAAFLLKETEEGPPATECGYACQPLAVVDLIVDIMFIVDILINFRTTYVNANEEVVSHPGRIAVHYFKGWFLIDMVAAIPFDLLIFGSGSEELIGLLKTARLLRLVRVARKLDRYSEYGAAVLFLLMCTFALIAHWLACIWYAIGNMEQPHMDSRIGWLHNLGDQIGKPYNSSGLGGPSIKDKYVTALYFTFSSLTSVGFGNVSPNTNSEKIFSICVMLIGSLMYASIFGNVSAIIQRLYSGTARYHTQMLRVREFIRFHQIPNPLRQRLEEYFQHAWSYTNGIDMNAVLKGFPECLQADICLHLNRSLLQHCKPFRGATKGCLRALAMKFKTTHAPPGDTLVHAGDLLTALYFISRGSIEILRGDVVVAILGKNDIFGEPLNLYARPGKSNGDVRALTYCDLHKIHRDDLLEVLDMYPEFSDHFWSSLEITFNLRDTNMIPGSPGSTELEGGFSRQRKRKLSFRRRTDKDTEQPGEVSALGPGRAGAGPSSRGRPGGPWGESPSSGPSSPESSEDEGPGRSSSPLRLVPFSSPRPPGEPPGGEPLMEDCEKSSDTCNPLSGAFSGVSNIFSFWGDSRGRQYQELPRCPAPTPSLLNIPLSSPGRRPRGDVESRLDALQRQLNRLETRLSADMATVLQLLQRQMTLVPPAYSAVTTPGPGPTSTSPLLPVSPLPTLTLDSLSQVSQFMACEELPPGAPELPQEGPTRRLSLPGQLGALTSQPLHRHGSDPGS
For the compound `NCC(O)COCCC12CC3CC(CC(C3)C1)C2` (centres unmarked), the “hERG current change (%, negative = inhibition) at 10uM” value was -1.48%.
In the case of `Cc1ccc(Nc2nc(N)nc(CN3CCN(c4ccccc4F)CC3)n2)cc1`, the “hERG current change (%, negative = inhibition) at 10uM” value was -67.4%.
Take `CN1CCN(C2=Cc3ccc(Cl)cc3Sc3ccc(F)cc32)CC1.CS(=O)(=O)O.O`: the “hERG current change (%, negative = inhibition) at 10uM” value was -14.8%.
Take `CC(C)c1ccc(S(=O)(=O)N2CCN(C(=O)c3ccc(N4CCCC4)c([N+](=O)[O-])c3)CC2)cc1`: the “hERG current change (%, negative = inhibition) at 10uM” value is recorded as -55.1%.
To `C#CCOC(=O)c1cc(Cl)c(=O)n(Cc2ccc(Cl)cc2Cl)c1` belongs -18.8%; to `CCn1c(-c2cc(-c3ccc(OC(C)C)cc3)nc3ccccc23)n[nH]c1=S`, 2.71%.
`COCOc1ccc(C=O)c(O)c1`: the “hERG current change (%, negative = inhibition) at 10uM” value is on record as 7.21%.
`CCCCC[C@H]1CN(CCCC)C(=O)[C@@H]1CC(=O)NCc1ccc(OC)cc1`: the “hERG current change (%, negative = inhibition) at 10uM” value is recorded as -71%.
As to `CCOC(=O)c1cnn2c(N)c(C#N)cnc12`, the “hERG current change (%, negative = inhibition) at 10uM” value is recorded as 13.9%.
Under `COCCN(CCOC)C(=O)C1CCN(c2ccc(S(=O)(=O)N3CCOCC3)cc2[N+](=O)[O-])CC1` stands -35.5%; under `COc1ccc(NC(=O)CC(C)C)c([N+](=O)[O-])c1`, -0.754%; under `COc1ccc(C(=O)Nc2nc3ccccc3[nH]2)cc1S(=O)(=O)N1CCCC1`, -52.8%.
With `Cc1cc(Cl)c(S(=O)(=O)N2CCN(c3ccccn3)CC2)cc1OCC(=O)NC1CCCCC1`, the “hERG current change (%, negative = inhibition) at 10uM” value was -56.9%.
Take `COc1c(C)cccc1C(=O)Nc1ccc(CN2CCCCC2)cc1`: the “hERG current change (%, negative = inhibition) at 10uM” value is listed as -30.7%.
With `COc1cc(OC)cc(C(=O)Nc2ccc3nc4n(c(=O)c3c2)CCCC4)c1`, the “hERG current change (%, negative = inhibition) at 10uM” value came out at 11.2%.
Under `COCCN(Cc1cc2cc3c(cc2nc1Cl)OCO3)C(C)=O` stands 3.81%; under `c1csc(C2C3=C(Nc4ncnn42)c2ccccc2OC3)c1` (centres unmarked), 11.4%; under `Fc1cccc2sc(Nc3nc4cc5c(cc4s3)OCO5)nc12`, 20.3%.
In the case of `Cc1ccccc1NCc1ccccc1O.Cl`, the “hERG current change (%, negative = inhibition) at 10uM” value is -0.966%.
For `Cc1sc2ncnc(N)c2c1C`, the “hERG current change (%, negative = inhibition) at 10uM” value came to 4.12%.
Take `O=C(NCc1ccncc1)C(=O)C1C(=O)Nc2ccccc21` (centres unmarked): the “hERG current change (%, negative = inhibition) at 10uM” value was 11.6%.
In the case of `OC(CNCc1ccccc1F)(c1ccc(F)cc1)c1ccc(F)cc1`, the “hERG current change (%, negative = inhibition) at 10uM” value stood at -26.7%.
To `O=C(N/N=C/c1ccoc1)c1cc(Br)ccc1O` belongs 14.2%; to `O=C(c1cccc(S(=O)(=O)NCCOc2ccccc2)c1)N1CCN(c2ncccn2)CC1`, -37.6%; to `COC(=O)c1c(NC(=O)c2ccco2)sc2c1CCN(C(C)C)C2.Cl`, -62.5%.
On to `CSc1ccc(CN(C)CC(=O)Nc2ccc(NC(C)=O)cc2)cc1`, for which the “hERG current change (%, negative = inhibition) at 10uM” value is given as -25.8%.
With `C=CCc1ccc(OCCn2nnc3ccccc32)c(OC)c1`, the “hERG current change (%, negative = inhibition) at 10uM” value is on record as -12.8%.
Take `CCOc1ccc(S(=O)(=O)NCCC(=O)N(C)Cc2cccs2)cc1`: the “hERG current change (%, negative = inhibition) at 10uM” value is -20.9%.
As for `COc1cccc(CN(C)C(=O)CSCC(=O)Nc2ccc(C)cc2)c1OC`, the “hERG current change (%, negative = inhibition) at 10uM” value was -12.9%.
Turning to `C/C(Cn1cnc([N+](=O)[O-])n1)=N\NC(=O)c1ccccc1O`, the “hERG current change (%, negative = inhibition) at 10uM” value is on record as 8.06%.
Under `CN1CCN(CC#CCOc2ccc(Cl)cc2)CC1.O=C(O)C(=O)O` stands -0.0359%.
For `CCOc1ccc(CCNC(=O)c2cnccn2)cc1OCC`, the “hERG current change (%, negative = inhibition) at 10uM” value was 11.1%.
For `NC(=O)CC(NC(=O)c1cccc(Br)c1)c1ccc(NC2CCCCCCC2)c([N+](=O)[O-])c1` (centres unmarked), the “hERG current change (%, negative = inhibition) at 10uM” value stood at 6.95%.
Regarding `O=C(NNC(=S)NC(=O)C12CC3CC(CC(C3)C1)C2)c1ccncc1`, the “hERG current change (%, negative = inhibition) at 10uM” value is reported as 19.8%.
`O=C(Cc1ccc(Cl)cc1Cl)OCC(=O)N1CCN(C(=O)c2ccco2)CC1`: the “hERG current change (%, negative = inhibition) at 10uM” value is listed as -57.6%.
As to `CC(C)CC(=O)Nc1ccc(-c2nc3ccccc3c(=O)[nH]2)cc1`, the “hERG current change (%, negative = inhibition) at 10uM” value was 26.7%.
On to `COc1ccc(N2CCN(C(=O)C3CCCN(S(=O)(=O)c4ccc(F)cc4)C3)CC2)cc1` (centres unmarked), for which the “hERG current change (%, negative = inhibition) at 10uM” value worked out at -39.2%.
With `O=C1NC(=O)C(=Cc2csc3ccccc23)C(=O)N1`, the “hERG current change (%, negative = inhibition) at 10uM” value was 7.68%.
As for `CN(C)C(=O)Oc1cccc(OCc2n(C)c3ccccc3[n+]2C)c1.[Cl-]`, the “hERG current change (%, negative = inhibition) at 10uM” value is 14.7%.
On to `CC[C@]12CCCN3CCc4c(n(c5ccccc45)[C@@](O)(C(=O)OC)C1)[C@@H]32`, for which the “hERG current change (%, negative = inhibition) at 10uM” value is -80.9%.
Regarding `CCN(CC)CCCOC(=O)C(OC(C)C)(c1ccccc1)c1ccccc1.Cl`, the “hERG current change (%, negative = inhibition) at 10uM” value is listed as -31.9%.
To `Cc1ccc(C(=O)/C=C/Nc2ccccn2)cc1` belongs -1.05%; to `C/C=C(\C)CN1CCN(c2cc(C)ccc2C)CC1`, 6.08%; to `CC(NC(=O)C1=CC=CN2CCS(=O)(=O)N=C12)c1ccc(Cl)cc1Cl` (centres unmarked), -57.9%.

The values above are taken from publication PMC4336329 (PLoS ONE, 2015).
